# In the supplement of paper PMC8728848:
# Only a selection was taken, and the strongest signals are over-represented in it overall.
# Key:
# Test in all cases: glycan array binding signal (z-score within array); higher = stronger binding
# Conditions in all cases: glycan notation: IUPAC condensed, linker removed
# Fuc(a1-2)Gal = molecular target: Fuc(a1-2)Gal
# In short: (§1)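 Glycan array data came from 3228 arrays in the Consortium for Functional Glycomics database, and only arrays with an available protein sequence were kept. Glycan names were put into IUPAC-condensed notation, and columns mapping to the same glycan were averaged. The binding signal is a within-array Z-score, averaged across arrays of one protein sequence run at different concentrations or buffers and across linkers. A negative Z-score can be read as non-binding.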
# [1] = molecular target: Fuc(a1-2)Gal(b1-3)GalNAc(b1-3)Gal(a1-4)Gal(b1-4)Glc
# In short: as §1
# [2] = molecular target: Fuc(a1-2)Gal(b1-3)[Fuc(a1-4)]GlcNAc(b1-2)Man(a1-3)[Fuc(a1-2)Gal(b1-3)[Fuc(a1-4)]GlcNAc(b1-2)Man(a1-6)]Man(b1-4)GlcNAc(b1-4)GlcNAc
# In short: as §1
# [3] = molecular target: Fuc(a1-2)Gal(b1-4)GlcNAc(b1-2)Man
# In short: as §1
# [4] = molecular target: Fuc(a1-2)Gal(b1-4)GlcNAc(b1-2)[Fuc(a1-2)Gal(b1-4)GlcNAc(b1-4)]Man(a1-3)[Fuc(a1-2)Gal(b1-4)GlcNAc(b1-2)Man(a1-6)]Man(b1-4)GlcNAc(b1-4)GlcNAc
# In short: as §1
# [5] = molecular target: Fuc(a1-2)Gal(b1-4)[Fuc(a1-3)]GlcNAc(b1-2)Man(a1-6)[Fuc(a1-2)Gal(b1-4)[Fuc(a1-3)]GlcNAc(b1-2)Man(a1-3)]Man(b1-4)GlcNAc(b1-4)[Fuc(a1-6)]GlcNAc
# In short: as §1
# [6] = molecular target: Fuc(a1-2)Gal(b1-4)[Fuc(a1-3)]GlcNAc(b1-2)[Fuc(a1-2)Gal(b1-4)[Fuc(a1-3)]GlcNAc(b1-4)]Man(a1-3)[Fuc(a1-2)Gal(b1-4)[Fuc(a1-3)]GlcNAc(b1-2)Man(a1-6)]Man(b1-4)GlcNAc(b1-4)GlcNAc
# In short: as §1
# [7] = molecular target: Fuc(a1-2)[Gal(a1-3)]Gal(b1-4)[Fuc(a1-3)]GlcNAc
# In short: as §1
# [8] = molecular target: Gal(a1-3)Gal(b1-3)GlcNAc(b1-2)Man(a1-3)[Gal(a1-3)Gal(b1-3)GlcNAc(b1-2)Man(a1-6)]Man(b1-4)GlcNAc(b1-4)GlcNAc
# In short: as §1
# [9] = molecular target: Gal(a1-3)Gal(b1-4)[Fuc(a1-3)]GlcNAc(b1-2)Man(a1-3)[Gal(a1-3)Gal(b1-4)[Fuc(a1-3)]GlcNAc(b1-2)Man(a1-6)]Man(b1-4)GlcNAc(b1-4)GlcNAc
# In short: as §1
# [10] = molecular target: Gal(a1-4)Gal(b1-4)GlcNAc(b1-2)Man(a1-3)[Gal(a1-4)Gal(b1-4)GlcNAc(b1-2)Man(a1-6)]Man(b1-4)GlcNAc(b1-4)GlcNAc
# In short: as §1
# Gal(a1-4)GlcNAc = molecular target: Gal(a1-4)GlcNAc
# In short: as §1
# [11] = molecular target: Gal(b1-3)GlcNAc(b1-2)Man(a1-3)[Gal(b1-3)GlcNAc(b1-2)Man(a1-6)]Man(b1-4)GlcNAc(b1-4)GlcNAc
# In short: as §1
# [12] = molecular target: Gal(b1-3)GlcNAc(b1-2)Man(a1-3)[GlcNAc(b1-4)][Gal(b1-3)GlcNAc(b1-2)Man(a1-6)]Man(b1-4)GlcNAc(b1-4)GlcNAc
# In short: as §1
# [13] = molecular target: Gal(b1-3)GlcNAc(b1-2)[Gal(b1-3)GlcNAc(b1-6)]Man(a1-6)[Gal(b1-3)GlcNAc(b1-2)Man(a1-3)]Man(b1-4)GlcNAc(b1-4)GlcNAc
# In short: as §1
# [14] = molecular target: Gal(b1-3)GlcNAc(b1-3)Gal(b1-4)Glc
# In short: as §1
# [15] = molecular target: Gal(b1-3)GlcNAc(b1-3)GalNAc
# In short: as §1
# [16] = molecular target: Gal(b1-3)[Fuc(a1-4)]GlcNAc(b1-2)Man(a1-3)[Gal(b1-3)[Fuc(a1-4)]GlcNAc(b1-2)Man(a1-6)]Man(b1-4)GlcNAc(b1-4)[Fuc(a1-6)]GlcNAc
# In short: as §1
# [17] = molecular target: Gal(b1-3)[Fuc(a1-4)]GlcNAc(b1-3)Gal(b1-4)[Fuc(a1-3)]GlcNAc
# In short: as §1
# [18] = molecular target: Gal(b1-3)[Fuc(a1-4)]GlcNAc(b1-6)GalNAc
# In short: as §1
# [19] = molecular target: Gal(b1-3)[Neu5Ac(a2-6)]GalNAc
# In short: as §1
# [20] = molecular target: Gal(b1-3)[Neu5Ac(b2-6)]GalNAc
# In short: as §1
# Gal(b1-4)Glc = molecular target: Gal(b1-4)Glc
# In short: as §1
# [21] = molecular target: Gal(b1-4)GlcNAc(b1-3)Gal(b1-3)GlcNAc
# In short: as §1
# Gal(b1-6)Gal = molecular target: Gal(b1-6)Gal
# In short: as §1
# Gal3S6S(b1-4)GlcNAc = molecular target: Gal3S6S(b1-4)GlcNAc
# In short: as §1
# Gal6S(b1-4)GlcNAc = molecular target: Gal6S(b1-4)GlcNAc
# In short: as §1
# [22] = molecular target: GalNAc(b1-3)Gal(a1-6)Gal(b1-4)Glc
# In short: as §1
# GalNAc3S(b1-4)GlcNAc = molecular target: GalNAc3S(b1-4)GlcNAc
# In short: as §1
# Glc(a1-4)Glc = molecular target: Glc(a1-4)Glc
# In short: as §1
# GlcA(b1-6)Gal = molecular target: GlcA(b1-6)Gal
# In short: as §1
# [23] = molecular target: GlcNAc(a1-3)Gal(b1-4)GlcNAc
# In short: as §1
# [24] = molecular target: GlcNAc(a1-4)Gal(b1-4)GlcNAc(b1-3)Gal(b1-4)[Fuc(a1-3)]GlcNAc(b1-3)Gal(b1-4)[Fuc(a1-3)]GlcNAc
# In short: as §1
# [25] = molecular target: GlcNAc(b1-2)Gal(b1-3)GalNAc
# In short: as §1
# [26] = molecular target: GlcNAc(b1-2)[GlcNAc(b1-6)]Man(a1-6)[GlcNAc(b1-2)Man(a1-3)][GlcNAc(b1-4)]Man(b1-4)GlcNAc(b1-4)GlcNAc
# In short: as §1
# [27] = molecular target: Man(a1-2)Man(a1-2)Man(a1-3)Man
# In short: as §1
# [28] = molecular target: Man(a1-2)Man(a1-6)[Man(a1-3)]Man(a1-6)[Man(a1-2)Man(a1-2)Man(a1-3)]Man
# In short: as §1
# [29] = molecular target: Man(a1-3)[Man(a1-6)]Man(a1-6)[Man(a1-3)]Man
# In short: as §1
# Man(a1-6)Man = molecular target: Man(a1-6)Man
# In short: as §1
# [30] = molecular target: Neu5Ac(a2-6)Gal(b1-4)GlcNAc(b1-2)Man(a1-3)[GlcNAc(b1-2)Man(a1-6)]Man(b1-4)GlcNAc(b1-4)GlcNAc
# In short: as §1
# [31] = molecular target: Neu5Ac(a2-6)Gal(b1-4)GlcNAc(b1-2)Man(a1-6)[Gal(b1-4)GlcNAc(b1-2)Man(a1-3)]Man(b1-4)GlcNAc(b1-4)GlcNAc
# In short: as §1
# [32] = molecular target: Neu5Ac(a2-6)Gal(b1-4)GlcNAc(b1-2)Man(a1-6)[GlcNAc(b1-2)Man(a1-3)]Man(b1-4)GlcNAc(b1-4)GlcNAc
# In short: as §1
# [33] = molecular target: Neu5Ac(a2-6)Gal(b1-4)GlcNAc(b1-3)Gal(b1-4)[Fuc(a1-3)]GlcNAc(b1-3)Gal(b1-4)[Fuc(a1-3)]GlcNAc
# In short: as §1
# Neu5Ac(a2-6)GalNAc = molecular target: Neu5Ac(a2-6)GalNAc
# In short: as §1
# [34] = molecular target: Neu5Ac(a2-6)GlcNAc(b1-4)GlcNAc(b1-4)GlcNAc
# In short: as §1
# [35] = molecular target: Neu5Ac(a2-8)Neu5Ac(a2-8)Neu5Ac(a2-3)[GalNAc(b1-4)]Gal(b1-4)Glc
# In short: as §1
binder,measurement,setting,value
CALR truncated at D342 (Homo sapiens) (protein) EPAVYFKEQFLDGDGWTSRWIESKHKSDFGKFVLSSGKFYGDEEKDKGLQTSQDARFYALSASFEPFSNKGQTLVVQFTVKHEQNIDCGGGYVKLFPNSLDQTDMHGDSEYNIMFGPDICGPGTKKVHVIFNYKGKNVLINKDIRCKDDEFTHLYTLIVRPDNTYEVKIDNSQVESGSLEDDWDFLPPKKIKDPDASKPEDWDERAKIDDPTDSKPEDWDKPEHIPDPDAKKPEDWDEEMDGEWEPPVIQNPEYKGEWKPRQIDNPDYKGTWIHPEIDNPEYSPDPSIYAYDNFGVLGLDLWQVKSGTIFDNFLITNDEAYAEEFGNETWGVTKAAEKQMKD,glycan array binding signal (z-score),Fuc(a1-2)Gal,-0.171
same,glycan array binding signal (z-score),[1],-0.373
same,glycan array binding signal (z-score),[2],3.18
same,glycan array binding signal (z-score),[3],-1.98
same,glycan array binding signal (z-score),[4],2.76
same,glycan array binding signal (z-score),[5],1.04
same,glycan array binding signal (z-score),[6],2.8
same,glycan array binding signal (z-score),[7],-0.484
same,glycan array binding signal (z-score),[8],0.21
same,glycan array binding signal (z-score),[9],2.73
same,glycan array binding signal (z-score),[10],0.225
same,glycan array binding signal (z-score),Gal(a1-4)GlcNAc,4.99
same,glycan array binding signal (z-score),[11],-0.863
same,glycan array binding signal (z-score),[12],-0.281
same,glycan array binding signal (z-score),[13],3.33
same,glycan array binding signal (z-score),[14],-0.183
same,glycan array binding signal (z-score),[15],-0.05
same,glycan array binding signal (z-score),[16],1.24
same,glycan array binding signal (z-score),[17],4.2
same,glycan array binding signal (z-score),[18],0.999
same,glycan array binding signal (z-score),[19],-0.241
same,glycan array binding signal (z-score),[20],0.075
same,glycan array binding signal (z-score),Gal(b1-4)Glc,-0.137
same,glycan array binding signal (z-score),[21],0.662
same,glycan array binding signal (z-score),Gal(b1-6)Gal,0.132
same,glycan array binding signal (z-score),Gal3S6S(b1-4)GlcNAc,0.029
same,glycan array binding signal (z-score),Gal6S(b1-4)GlcNAc,-1.33
same,glycan array binding signal (z-score),[22],-0.627
same,glycan array binding signal (z-score),GalNAc3S(b1-4)GlcNAc,1.07
same,glycan array binding signal (z-score),Glc(a1-4)Glc,-0.124
same,glycan array binding signal (z-score),GlcA(b1-6)Gal,1.96
same,glycan array binding signal (z-score),[23],-0.73
same,glycan array binding signal (z-score),[24],2.68
same,glycan array binding signal (z-score),[25],-0.975
same,glycan array binding signal (z-score),[26],-0.104
same,glycan array binding signal (z-score),[27],-0.176
same,glycan array binding signal (z-score),[28],3.6
same,glycan array binding signal (z-score),[29],-0.102
same,glycan array binding signal (z-score),Man(a1-6)Man,0.051
same,glycan array binding signal (z-score),[30],-0.321
same,glycan array binding signal (z-score),[31],3.22
same,glycan array binding signal (z-score),[32],-1.48
same,glycan array binding signal (z-score),[33],0.139
same,glycan array binding signal (z-score),Neu5Ac(a2-6)GalNAc,-0.893
same,glycan array binding signal (z-score),[34],0.867
same,glycan array binding signal (z-score),[35],-0.341
